# The source made the active and inactive calls. Rule as the data show it, unless noted: active = inhibition above about 80%; inactive = the rest.
# Tests used:
# [1] = hESC survival regulators, cell-based (AID 493140; call rule not given here;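 also: cells exposed to compounds for four days before counting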); conditions: human embryonic stem cell survival screen; stronger effect = higher value
# [2] = liver-stage malaria parasite growth inhibition, primary screen, cell-based, HepG2, luciferase luminescence, HepG2 viability (AID 624349; in the data active = parasite load remaining mostly below about 12%, no sharp cut-off; inactive = mostly above about 10%;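 also: 100% = mean of DMSO negative control wells on the same plate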); conditions: P. berghei liver stage in HepG2, luciferase luminescence, concentration not given here; parasite load remaining: stronger effect = lower value; viability: measured here: HepG2 viability without parasites
# [3] = sensitizers of A549 cells to miR-34 induction, primary screen, imaging, A549 dox-inducible miR-34, nuclei and caspase counts (AID 1347080;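 active = compounds whose cell count with miR-34 switched on is under 0.7 times the count with it off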); conditions: A549 miR-34 inducible, Hoechst nuclei count, 48 h
# [4] = survival rescue of mitochondrial mutant cells in low glucose, primary screen, MELAS cybrids, Rieske KO mouse fibroblasts, CellTiter-Glo (AID 1508586;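 active = mean z-score across replicates of 1.96 or higher in either the MELAS or the Rieske mutant cell line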;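 also: z relative to plate mean and SD of compound and empty wells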)
# [5] = LFS_MB_P medulloblastoma growth inhibition, cell-based, chromothripsis tumors, cisplatin or BGB combos (AID 1671449); conditions: LFS_MB_P medulloblastoma cells;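 also: cells exposed for 96 hours; 0% = vehicle DMSO and 100% = killing by high DMSO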
# [6] = HDN33 neuroblastoma growth inhibition, cell-based, chromothripsis tumors, cisplatin or BGB combos (AID 1671450); conditions: HDN33 neuroblastoma cells, stronger effect = higher value;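 also: cells exposed to compound for four days; 0% = vehicle DMSO and 100% = cell killing by high DMSO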
# [7] = ICB984 medulloblastoma cell growth inhibition, synergistic combos for chromothripsis tumors, cisplatin or BGB combos (AID 1671451; call rule not given here;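 also: cells exposed for 96 hours before readout; 0% = vehicle DMSO and 100% = killing by high DMSO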); conditions: ICB984 medulloblastoma cells, drug combinations, stronger effect = higher value
# [8] = LFS_MB_1R medulloblastoma cell growth inhibition, synergistic combos for chromothripsis tumors, cisplatin or BGB combos (AID 1671452); conditions: LFS_MB_1R medulloblastoma cells, stronger effect = higher value;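 also: cells exposed for 96 hours before readout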
# [9] = HTB85 osteosarcoma cell growth inhibition, synergistic combos for chromothripsis tumors, BGB or cisplatin IC20 combos (AID 1671453); conditions: HTB85 osteosarcoma cells, drug combinations, stronger effect = higher value;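 also: cells exposed for 96 hours before readout; 0% = vehicle DMSO and 100% = high DMSO killing control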
# [10] = CRL2098 osteosarcoma cell growth inhibition, synergistic combos for chromothripsis tumors, BGB or cisplatin IC20 combos (AID 1671454); conditions: CRL2098 osteosarcoma cells, drug combinations, stronger effect = higher value;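 also: cells exposed for 96 h before readout; 0% = vehicle DMSO and 100% = killing by high DMSO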
# [11] = HD-MB03 medulloblastoma cell growth inhibition, synergistic combos for chromothripsis tumors, BGB or cisplatin IC20 combos (AID 1671455; in the data active = inhibition above about 83%;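 also: 0% = vehicle DMSO and 100% = high DMSO as cytotoxic control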); conditions: HD-MB03 medulloblastoma cells, stronger effect = higher value
# [12] = UWB1.289 ovarian carcinoma cell growth inhibition, synergistic combos for chromothripsis tumors, BGB or cisplatin combos (AID 1671456); conditions: UWB1.289 ovarian carcinoma cells, stronger effect = higher value;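 also: cells exposed to compound for four days; 0% = vehicle DMSO and 100% = killing by high DMSO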
# [13] = LFS_MB_2R medulloblastoma cell growth inhibition, synergistic combos for chromothripsis tumors, cisplatin combos (AID 1671457); conditions: LFS_MB_2R medulloblastoma cells, stronger effect = higher value;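 also: cells exposed to compound for four days before readout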
# [14] = MDA-MB-436 breast carcinoma cell growth inhibition, synergistic combos for chromothripsis tumors, BGB or cisplatin combos (AID 1671458; call rule not given here;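 also: cells exposed for 96 hours; 0% = vehicle DMSO and 100% = killing by high DMSO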); conditions: MDA-MB-436 breast carcinoma growth inhibition, drug combinations, stronger effect = higher value
# [15] = UWB1.289_BRCA1 ovarian cancer growth, cell-based, BGB or cisplatin combinations (AID 1671459); conditions: UWB1.289 BRCA1 ovarian carcinoma, drug combinations, stronger effect = higher value
# [16] = human astrocyte viability loss, single and combined drugs, cytotoxicity control for chromothriptic childhood tumor combination screen, cell-based, BGB or cisplatin IC20 combos (AID 1671460); conditions: Human astrocytes, drug combinations, stronger effect = higher value;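 also: cells exposed to compounds for 96 hours before viability readout; 0% = vehicle and 100% = killing control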
# [17] = growth inhibition of BT084 medulloblastoma cells, cell-based, ICGC_MB145, cisplatin and BGB IC40 combos (AID 1671461); conditions: drug combinations, stronger effect = higher value;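 also: cells exposed to drugs for 96 hours; 0% = vehicle DMSO and 100% = high DMSO full killing control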
# [18] = growth inhibition of RCMB18 medulloblastoma cells, cell-based, cisplatin and BGB IC40 combos (AID 1671462); conditions: stronger effect = higher value;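 also: cells exposed to compound for four days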
# [19] = growth inhibition of CRL1545 osteosarcoma cells, cell-based, cisplatin and BGB IC20 combos (AID 1671464); conditions: stronger effect = higher value;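 also: cells exposed to compound for 96 hours before readout; 0% = vehicle DMSO and 100% = high DMSO killing control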
# [20] = stronger effect = lower value, cell number ratio, induced over uninduced
# [21] = measured here: relative caspase fold change +Dox/-Dox
# [22] = measured here: total cells with miR-34 induction, stronger effect = lower value
# [23] = measured here: total cells without miR-34 induction
# [24] = MELAS cybrid survival, CellTiter-Glo 48 h, stronger effect = higher value
# [25] = Rieske KO mouse fibroblast survival, CellTiter-Glo 72 h
# [26] = measured here: combination with BGB IC40, at 0.05 µM
# [27] = measured here: with BGB IC20 combination, at 0.5 µM
# [28] = measured here: with cisplatin IC20 combination, at 0.5 µM
# [29] = measured here: combination with cisplatin, at 0.5 µM
# [30] = measured here: combination with cisplatin, at 5 µM
smiles,measurement,setting,value
CC(C)(C)C(=O)OCOC(=O)[C@@H]1N2C(=O)[C@@H](N=CN3CCCCCC3)[C@H]2SC1(C)C,survival,[1],17.2 (inactive)
same,parasite load remaining,[2],86.3% (inactive)
same,viability,[2],108%
same,fold change,[3]; [20],0.956 (inactive)
same,fold change,[3]; [21],0.721
same,cell count,[3]; [22],9610
same,cell count,[3]; [23],10100
same,z-score,[4]; [24],0.579 (inactive)
same,z-score,[4]; [25],-0.414
CC(=O)O[C@]1(C(C)=O)CC[C@H]2[C@@H]3C=C(Cl)C4=CC(=O)C5CC5[C@]4(C)[C@H]3CC[C@@]21C (some centres not stated),survival,[1],12.6 (inactive)
same,parasite load remaining,[2],65.7% (inactive)
same,viability,[2],68.5%
same,fold change,[3]; [20],0.93 (inactive)
same,fold change,[3]; [21],0.98
same,cell count,[3]; [22],8920
same,cell count,[3]; [23],9590
same,z-score,[4]; [24],-0.145 (inactive)
same,z-score,[4]; [25],0.56
O=c1[nH]c(=O)n(C2CC(O)C(CO)O2)cc1I (configuration not stated),fold change,[3]; [20],0.851 (inactive)
same,fold change,[3]; [21],0.749
same,cell count,[3]; [22],6980
same,cell count,[3]; [23],8200
same,z-score,[4]; [24],-0.224 (inactive)
same,z-score,[4]; [25],-0.483
same,inhibition,"[5]; at 0.5 µM, stronger effect = higher value",4.71% (inactive)
same,inhibition,"[5]; measured here: combination with BGB IC20, at 0.005 µM",8.42%
same,inhibition,"[5]; measured here: combination with BGB IC40, at 0.005 µM",-21.4%
same,inhibition,[5]; [26],12.9%
same,inhibition,"[5]; measured here: combination with cisplatin, at 0.5 µM, stronger effect = higher value",-5.31%
same,inhibition,"[5]; measured here: combination with cisplatin, at 5 µM, stronger effect = higher value",2.43%
same,inhibition,"[6]; BGB combo, at 5 µM",9.54%
same,inhibition,[6]; at 0.5 µM,-18.4% (inactive)
same,inhibition,"[6]; cisplatin combo, at 5 µM",3.9%
same,inhibition,[6]; [27],-28.5%
same,inhibition,[6]; [28],-14%
same,inhibition,"[6]; single agent, at 5 µM",24%
same,inhibition,"[7]; BGB IC20 combo, at 0.005 µM",-15.6%
same,inhibition,"[7]; BGB IC40 combo, at 0.005 µM",-20.9%
same,inhibition,"[7]; BGB IC40 combo, at 0.05 µM",-13.7%
same,inhibition,[7]; at 0.5 µM,-8.85% (inactive)
same,inhibition,"[7]; cisplatin combo, at 0.05 µM",-13.7%
same,inhibition,"[7]; cisplatin combo, at 0.5 µM",-12.8%
same,inhibition,"[7]; cisplatin combo, at 5 µM",-9.03%
same,inhibition,"[7]; measured here: 5 uM single agent, at 5 µM",4.46%
same,inhibition,[8]; at 0.5 µM,-47.8% (inactive)
same,inhibition,[8]; [26],-9.63%
same,inhibition,[8]; [29],-105%
same,inhibition,[8]; [30],-24%
same,inhibition,[9]; at 0.5 µM,-28.2% (inactive)
same,inhibition,"[9]; measured here: with BGB IC20, at 0.5 µM",-26.8%
same,inhibition,"[9]; measured here: with BGB IC20, at 5 µM",-4.26%
same,inhibition,"[9]; measured here: with cisplatin IC20, at 0.5 µM",-39.9%
same,inhibition,"[9]; measured here: with cisplatin IC20, at 5 µM",-31.8%
same,inhibition,"[9]; single agent, at 5 µM",-17.4%
same,inhibition,[10]; at 0.5 µM,-42.2% (inactive)
same,inhibition,"[10]; measured here: combination with BGB at IC20, at 0.5 µM",-45.9%
same,inhibition,"[10]; measured here: combination with cisplatin at IC20, at 0.5 µM",-41.5%
same,inhibition,[11]; at 0.5 µM,-7.04% (inactive)
same,inhibition,"[11]; measured here: combo with BGB at IC20, at 0.5 µM",-3.12%
same,inhibition,"[11]; measured here: combo with cisplatin at IC20, at 0.5 µM",-7.71%
same,inhibition,[12]; at 0.5 µM,-5.21% (inactive)
same,inhibition,"[12]; measured here: inhibition with BGB combination, at 0.05 µM",-13.3%
same,inhibition,"[12]; measured here: inhibition with cisplatin combination, at 0.05 µM",-14.8%
same,inhibition,[13]; at 0.5 µM,-2.58% (inactive)
same,inhibition,[13]; [29],4.62%
same,inhibition,[13]; [30],-3.61%
same,inhibition,[14]; at 0.5 µM,-9.35% (inactive)
same,inhibition,"[14]; measured here: BGB combination, at 0.5 µM",-10.8%
same,inhibition,"[14]; measured here: BGB combination, at 5 µM",-16.9%
same,inhibition,"[14]; measured here: cisplatin combination, at 0.5 µM",-22.4%
same,inhibition,"[14]; measured here: cisplatin combination, at 5 µM",-10.7%
same,inhibition,"[15]; BGB combination, concentration series, at 5 µM",0.385%
same,inhibition,[15]; at 0.5 µM,-5.4% (inactive)
same,inhibition,"[15]; cisplatin combination, concentration series, at 5 µM",-6.29%
same,inhibition,[16]; at 0.5 µM,-11.4% (inactive)
same,inhibition,"[16]; measured here: combo with BGB IC20, at 0.5 µM",-7.44%
same,inhibition,"[16]; measured here: combo with cisplatin IC20, at 0.5 µM",-19.9%
same,inhibition,[17]; at 0.5 µM,-4.3% (inactive)
same,inhibition,"[17]; cisplatin combination, at 0.5 µM",-7.3%
same,inhibition,"[17]; cisplatin combination, at 5 µM",-44.5%
same,inhibition,"[17]; measured here: BGB IC40 combination 0.05 uM, at 0.05 µM",12.9%
same,inhibition,"[17]; single agent, at 5 µM",-7.11%
same,inhibition,[18]; at 0.5 µM,-5.93% (inactive)
same,inhibition,"[18]; cisplatin combo, at 5 µM",-28.2%
same,inhibition,"[18]; measured here: BGB IC40 combination, at 0.05 µM",-1.89%
same,inhibition,[18]; [29],-10.4%
same,inhibition,"[18]; single agent, at 5 µM",-39.8%
same,inhibition,[19]; at 0.5 µM,-56.2% (inactive)
same,inhibition,[19]; [27],-15.6%
same,inhibition,[19]; [28],-76.5%
same,inhibition,"[19]; single agent, at 0.05 µM",10.9%
same,inhibition,"[19]; single agent, at 5 µM",6.02%

# — PubChem BioAssay
